# This is a sample that favours compounds with a hit; in the whole collection about 11% have one here.
# ALDH1A1 inh – blocks purified human ALDH1A1 activity. Potency, µM (highest dose often 75.3 µM), for inactives: top-dose activity, negative = inhibition, usual class: inhibitors. actives 7.3% (n = 220,000). AID 1030. Purified ALDH1A1, NADH fluorescence, propionaldehyde substrate;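 also: potency is read from the fitted curve at half-maximal effect; plate controls were no enzyme wells and a reference inhibitor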
# HPGD block – blocks human HPGD enzyme activity. purified HPGD, NADH fluorescence kinetic, PGE2 substrate. actives 4.3% (n = 150,000). Potency, µM, without a hit: top-dose activity change, negative = inhibition, hits mostly inhibitors. P15428; also: potency is read from the fitted curve at half-maximal effect
# Target sequence (P15428 whole entry, looked up): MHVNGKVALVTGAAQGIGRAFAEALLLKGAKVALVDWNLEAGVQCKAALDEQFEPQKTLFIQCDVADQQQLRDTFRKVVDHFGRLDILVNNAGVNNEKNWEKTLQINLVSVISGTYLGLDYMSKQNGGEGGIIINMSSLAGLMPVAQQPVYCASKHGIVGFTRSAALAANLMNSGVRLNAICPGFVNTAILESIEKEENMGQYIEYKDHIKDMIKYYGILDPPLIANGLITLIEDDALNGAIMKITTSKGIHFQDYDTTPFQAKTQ
#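 NADH formation kinetics: reaction with 30 uM PGE2 and 1 mM NAD+ (final), 20 nM enzyme, Tris-HCl pH 8 with Tween 20, after 15 min compound preincubation at room temperature. Fluorescence change, last versus first of five reads.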
# PNC assembly inh – blocks assembly of the perinucleolar compartment; PC3M PTB-GFP, PNC prevalence imaging, 16 h; active compounds read low; activity change (PNC), negative = inhibition, % at 10 µM; actives 3.1% (n = 140,000); AID 2417;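 active = readout at or below -70, meaning at least 70% loss of cells showing the perinucleolar compartment, a nuclear body marking cancer cells; inconclusive = readout between -30 and a set limit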;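 also: plate controls were DMSO wells for no effect and camptothecin positive control wells for full effect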
#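 PC3M cells stably expressing PTB-GFP, 750–1000 cells/well, treated 16 h at 37 °C with compound (23 nl of library stock), in duplicate. After paraformaldehyde fixation and Hoechst stain, imaged at 20x; PNC prevalence scored by image analysis.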
# Starred values were filed as active, the others as inactive; u = inconclusive; x = no result given. Unless noted, calls follow the shape of the dose curve; as a rule, active = well fitted inhibition curve with a large enough effect (not every such curve was filed as active); inconclusive = small, poorly fitted or top-dose-only effect, or another doubt; inactive = no such curve, though single readings can be large or run the other way. Unless noted, % is scaled to controls: 0 for no effect and ±100 for the full control effect.
SMILES,ALDH1A1 inh,HPGD block,PNC assembly inh
Cc1cc(C)cc(C(=O)N2CC(C)OC(C)C2)c1 (configuration not stated),u,-11%,27
Cc1cc(N2CCCC2)nc2ccc(NC(=S)NCCCN3CCC(C)CC3)cc12,-1%,x,x
O=C(O)CN1CCN(Cc2ccccc2F)C1=O,-8%,x,x
CCN=C(NCC)SC1CC(=O)N(c2ccc(OCC)cc2)C1=O (configuration not stated),-10%,x,x
COc1ccc(Oc2ncc3nc(-c4cn(C)c5ccccc45)c(=O)n(C)c3n2)cc1,4%,x,x
O=C(Cn1nnc2ccccc2c1=O)Nc1cccc(S(=O)(=O)N2CCOCC2)c1,5%,x,x
COc1ccccc1NC(=O)C(=O)N/N=C(\C)CC(=O)Nc1ccc(OCc2ccccc2)cc1,1%,-14%,87
C/C(=N\NC(=O)c1ccc(Br)cc1)c1ccccc1,1%,-11%,75
COc1cccc(/C=C/C(=O)O)c1C(C)C,-3%,-15%,x
O=C(CN1CCCCC1)Nc1cccc(Oc2ccccc2)c1,7%,28µM*,-106*
COc1ccc2c(=O)c3c(=O)n(Cc4ccco4)c(-c4ccc(C)cc4)nc3oc2c1,u,-8%,8
Cc1ccc(-n2nnnc2CSc2nnc(-c3ccc(O)cc3)o2)cc1,u,-17%,-10
N#Cc1c(/N=C/c2cccs2)sc2c1CCC2,u,20µM*,36
Cc1ccc(NC(=O)c2scc3c2CCCC3)cc1,-11%,-8%,27
Cc1ccc(S(=O)(=O)NCC(=O)NC2CCCC2)cc1,17%,1%,-5
Cc1ccccc1-c1ccc(=O)n(CC(=O)Nc2ccc(N3CCOCC3)cc2)n1,-1%,-5%,8
CCOC(=O)c1c(NC(=O)CSc2nc3ccccc3o2)sc(C)c1C,-11%,-13%,u
Cc1ccc(S(=O)(=O)NC(C(=O)O)c2ccccc2)cc1 (configuration not stated),1%,x,x
CCOc1ccc2nc(NC(=O)CS(=O)(=O)c3ccccc3)sc2c1,-4%,-25%,14
CCOc1ccc(S(=O)(=O)NC(Cc2cnc[nH]2)C(=O)O)cc1 (configuration not stated),2%,x,x
COc1cccc(C(=O)N2c3ccccc3Sc3ccccc32)c1,3%,14µM*,u
O=C(NC1CCCC1)c1cnn2c(C(F)(F)F)cc(-c3ccc4c(c3)OCO4)nc12,-3%,-15%,u
CCC(=O)Nc1sc2c(c1C(N)=O)CCN(C(C)=O)C2,u,-19%,47
Cc1cccc(OCc2nc(C#N)c(N3CCCC3)o2)c1,0%,x,x
COc1ccc(OC)c(-c2c3cc(O)c(=O)cc-3oc3cc(O)c(O)cc23)c1,u,14µM*,-6
SMILES,ALDH1A1 inh,HPGD block,PNC assembly inh
O=C(c1ccco1)N1CCC2(CC1)CCN(c1cccc(-c3ccccc3)c1)CC2,28µM*,-19%,x
CCOC(=O)CSc1nnc(-c2ccco2)n1-c1ccccc1,1.6µM*,32µM*,13
CCCCc1cc2c(cn1)=C(OC(=O)CCC(=O)OC)C(C)(OC(=O)CC)C(=O)C=2 (configuration not stated),u,-6%,x
O=C(NCC1CCCO1)C1CCN(C2CCN(C3CCCCCC3)CC2)CC1 (configuration not stated),1%,x,x
O=C(Nc1ccc2ncccc2c1)c1ccccc1Cl,2%,x,x
Cc1ccc(C)c(N2CCN(C(=O)CN3C(=S)NC(C)(C)CC3C)CC2)c1 (configuration not stated),-5%,x,x
CCOC(=O)c1cc(C)[nH]c(=S)c1C#N,20µM*,-14%,40
CCSc1nc(N2CCOCC2)c2c(c1C#N)CCCC2,22µM*,x,36
Cc1ccc(/C=C(\NC(=O)c2ccccc2)C(=O)N2CCCC2C(=O)O)cc1 (configuration not stated),-1%,x,x
Cc1nc(CSc2ccc(Cl)cc2)cc(N2CC(C)OC(C)C2)n1 (configuration not stated),6%,x,x
COC(=O)c1sccc1NC(=O)c1c(C)cc(=O)oc1C,3%,-8%,-28
COc1c2c(nc3occc13)C(CC=C(C)C)(OC)C(O)CC2 (configuration not stated),1%,7%,-100*
CCCCC(=O)Nc1c(C)cc(C)cc1Cl,-9%,35µM*,u
CCOC(=O)c1[nH]c2c(c1C)C(=O)CC(c1ccco1)C2 (configuration not stated),u,-19%,-108*
O=C1/C(=C/c2cccnc2)SC(=S)N1c1ccccc1,u,-9%,26
COC(=O)[C@@]1(Cc2ccc(F)cc2)[C@H]2c3cc(C(=O)N(C)C)n(Cc4ccccc4)c3C[C@H]2CN1C(=O)c1ccccc1,6%,-15%,-29
COC(=O)c1cn(-c2ccccc2)nc1-c1ccccc1,-11%,-11%,6
COC(=O)c1ccc(-n2c(C)cc(C(=O)CCl)c2C)cc1,0.45µM*,x,x
COc1ccccc1N(C(=O)c1snc(C(N)=O)c1N)C(C(=O)NC1CCCC1)c1ccco1 (configuration not stated),u,u,30
COc1ccccc1NC(=O)CSc1nnc(-c2ccncc2)o1,u,-16%,24
COC(=O)C1SCC2C(=O)N(Cc3ccccc3)CC(=O)N21 (configuration not stated),-3%,x,x
CCOc1ccc(C(=O)N2CCCC2)cc1,-1%,7.9µM*,-10
O=C(c1c(O)c2ccc(Cl)cc2[nH]c1=O)C1CC1,1%,-1%,x
COc1cc(OC)cc(-c2nc3cc(C)ccc3o2)c1,u,u,-117*
O=C1CN(c2ccccc2Cl)C(=O)CN1c1ccccc1Cl,4%,-6%,13
SMILES,ALDH1A1 inh,HPGD block,PNC assembly inh
CCn1nnc(NC(=O)c2sc3ccccc3c2Cl)n1,3.2µM*,-17%,-17
CCC(=O)Nc1cccc(NC(=O)c2cccc([N+](=O)[O-])c2C)c1,-7%,-11%,-20
CC1(C(=O)O)CCC(C(=O)N2CCCCC2)C1(C)C (configuration not stated),-6%,x,x
CO/N=C/CC(=O)c1cnc(-c2ccc(Cl)cc2)s1,3.2µM*,x,x
CCOP(=O)(OCC)C(Nc1ccc(C)cc1)c1ccco1 (configuration not stated),7%,x,x
CN1CCN(C(=O)c2cnn3c(C(F)(F)F)cc(-c4ccc5c(c4)OCO5)nc23)CC1,u,25µM*,16
COc1ccc(CNC(=O)CCS(=O)(=O)Cc2cccc(Cl)c2)c(OC)c1,0%,x,x
Cc1cnc(CNc2ccnc(-c3ccc(C(=O)N(C)C)cc3)n2)cn1,-6%,5.6µM*,x
Cc1ccc(OCCOCCN(C)C)c(Cl)c1,-4%,4%,-96*
Cc1cc(=O)n(-c2ccc(O)cc2)[nH]1,0.79µM*,-9%,11
Cc1ccccc1OCC(=O)NNC(=S)NC(=O)c1ccccc1[N+](=O)[O-],3%,-2%,u
CCCOc1c(Br)cc(C2C3=C(CCCC3=O)N(C)C3=C2C(=O)CCC3)cc1OC,u,u,-98*
CN1CCN(C(=S)c2ccc(Br)cc2)CC1,-39%,x,-16
CN(C)S(=O)(=O)c1cccc(NC(=O)c2cc(-c3cccs3)nn2-c2ccccc2)c1,22µM*,u,11
NS(=O)(=O)c1ccc(NC(=S)NCc2ccc3c(c2)OCO3)cc1,22µM*,x,x
Cc1c(C(=O)N2CCN(Cc3ccccc3)CC2)sc2ncnc(N3CCOCC3)c12,25µM*,-20%,40
CCCOc1ccc(C(O)(CCC)CCN2CCCCC2)cc1 (configuration not stated),25µM*,-10%,12

# Source: PubChem (National Center for Advancing Translational Sciences (NCATS))
